Test results taken from paper doi:10.1101/2024.03.05.583629.

biological target: pT7_6His-AlfaTag-HOXD13 (human, UniProt P35453 263-343); experiment: PADIT-seq; details: dsDNA, one strand shown
Sequence (P35453 263-343): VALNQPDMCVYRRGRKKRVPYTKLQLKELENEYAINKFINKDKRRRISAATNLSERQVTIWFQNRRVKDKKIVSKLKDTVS

Sequence | binding signal
CTCGAGGATATCAAGATCTGGCCTCGGCTTACTAAAAGGAACCTCTAGCTAGCCGACTCACTATAGGGATAATCGCCCTGAGCAAAGACC | 0.214 ± 0.111 log2FC
CTCGAGGATATCAAGATCTGGCCTCGGCCAGTTAAAAGGAACCTCTAGCTAGCCGACTCACTATAGGGATAATCGCCCTGAGCAAAGACC | 2 ± 0.0881 log2FC
CTCGAGGATATCAAGATCTGGCCTCGGCGCGCGCGCGGGAACCTCTAGCTAGCCGACTCACTATAGGGATAATCGCCCTGAGCAAAGACC | -1.01 ± 0.148 log2FC
CTCGAGGATATCAAGATCTGGCCTCGGCCGCTGACGCGGAACCTCTAGCTAGCCGACTCACTATAGGGATAATCGCCCTGAGCAAAGACC | -0.995 ± 0.158 log2FC
CTCGAGGATATCAAGATCTGGCCTCGGCGCATTAAAAGGAACCTCTAGCTAGCCGACTCACTATAGGGATAATCGCCCTGAGCAAAGACC | 1.77 ± 0.0683 log2FC
CTCGAGGATATCAAGATCTGGCCTCGGCCGCTAACGCGGAACCTCTAGCTAGCCGACTCACTATAGGGATAATCGCCCTGAGCAAAGACC | -0.899 ± 0.132 log2FC
CTCGAGGATATCAAGATCTGGCCTCGGCGTTTTACTAGGAACCTCTAGCTAGCCGACTCACTATAGGGATAATCGCCCTGAGCAAAGACC | 2.96 ± 0.0769 log2FC
CTCGAGGATATCAAGATCTGGCCTCGGCATTTTAGTCGGAACCTCTAGCTAGCCGACTCACTATAGGGATAATCGCCCTGAGCAAAGACC | -0.427 ± 0.127 log2FC
CTCGAGGATATCAAGATCTGGCCTCGGCATTTTAGAAGGAACCTCTAGCTAGCCGACTCACTATAGGGATAATCGCCCTGAGCAAAGACC | 0.382 ± 0.0937 log2FC
CTCGAGGATATCAAGATCTGGCCTCGGCCGAATAAAAGGAACCTCTAGCTAGCCGACTCACTATAGGGATAATCGCCCTGAGCAAAGACC | 1.27 ± 0.0923 log2FC
CTCGAGGATATCAAGATCTGGCCTCGGCTTTCTAAAAGGAACCTCTAGCTAGCCGACTCACTATAGGGATAATCGCCCTGAGCAAAGACC | -0.511 ± 0.118 log2FC
CTCGAGGATATCAAGATCTGGCCTCGGCACCTTAAAAGGAACCTCTAGCTAGCCGACTCACTATAGGGATAATCGCCCTGAGCAAAGACC | 0.52 ± 0.102 log2FC
CTCGAGGATATCAAGATCTGGCCTCGGCATTGTAAAAGGAACCTCTAGCTAGCCGACTCACTATAGGGATAATCGCCCTGAGCAAAGACC | 2.55 ± 0.0888 log2FC
